Screening results: PubChem, several laboratories
Rows were chosen to be rich in hits. Some 8.9% of all compounds tested hit in one or more screens of this group.
WNV protease inh – inhibitors of WNV NS2B-NS3 protease, primary screen, biochemical, fluorogenic substrate | fluorogenic substrate Ex360/Em465; hits give low values | z-score (concentration not given with the values) | actives 0.18% (n = 65,000) | AID 577, 2007; in the data active means z-score below about -3
Target sequence (P06935 1371-1501 limits assumed): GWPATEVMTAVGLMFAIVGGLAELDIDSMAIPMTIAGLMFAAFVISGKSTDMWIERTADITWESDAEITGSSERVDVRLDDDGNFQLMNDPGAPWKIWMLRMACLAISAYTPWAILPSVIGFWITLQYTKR
Target sequence (P06935 1502-1679 limits assumed): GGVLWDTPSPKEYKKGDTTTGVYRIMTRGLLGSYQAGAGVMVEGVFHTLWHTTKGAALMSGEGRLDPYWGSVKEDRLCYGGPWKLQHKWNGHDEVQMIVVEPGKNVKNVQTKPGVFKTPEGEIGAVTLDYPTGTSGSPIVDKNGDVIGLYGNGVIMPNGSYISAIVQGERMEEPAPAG
M1 ag – M1 muscarinic receptor agonists, primary screen, CHO-M1 cells, Fluo-4 calcium, agonist mode; B-score at 10 µM; Muscarinic acetylcholine receptor M1; actives 3% (n = 64,000); AID 626, 2007; Fluo-4 calcium fluorescence; hits give high values;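 active means fluorescence rise, raw or as B-score row- and column-corrected plate score, outside the 99.7% band of its plate's samples, either direction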
D1 mod – D1 CRE-luciferase signal change, two-sided – cell-based, HEK293 D1, dopamine EC30, D1 allosteric modulator project, primary screen | dopamine EC30 potentiation; actives deviate in either direction | B-score at 10 µM | actives 5.9% (n = 58,000) | AID 641, 2007;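 active means luminescence count or its row- and column-corrected plate score outside the 99.7% band of the plate's sample wells, on either side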
mHtt clearance – clearance of mutant huntingtin inclusions, primary screen, imaging, HeLa Exon1htt(103Q)mCFP, confocal imaging; aggregate imaging; zero = plate's median compound well; inhibition, % at 1.5 µM; actives 0.42% (n = 47,000); AID 853, 2007;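 active means inhibition of aggregate fluorescence above about 70%, also judged a hit by eye on the cell image, limit read from the data, passing the limit was not always enough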;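 further: cells exposed to compound for three days before fixation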
M1 antag – antagonists of rat M1 muscarinic receptor | Muscarinic acetylcholine receptor M1 (Rattus norvegicus), P08482 | CHO-M1 cells, Fluo-4 calcium, ACh EC80 antagonist mode; hits give low values | B-score at 10 µM | actives 3.4% (n = 64,000) | AID 628, 2007;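 active means calcium fluorescence response, raw or row-and-column corrected B-score, differing from the plate sample mean either way at a set confidence level, mostly lower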
Numbers without * were called inactive; nt = no result shown.

SMILES | WNV protease inh | M1 ag | D1 mod | mHtt clearance | M1 antag
C=CCc1ccccc1OCC(O)CN1CCN(c2ccc(OC)cc2)CC1 (stereo not given) | 0.61 | -0.885 | -2.58* | 10.5 | -0.767
CC(C)(C)C(=O)Nc1ccc(-c2cn3ccsc3n2)cc1 | -0.35 | -0.128 | -5.38* | nt | -0.0384
Cc1ccc(-c2c(C)sc(=NC(=O)c3ccco3)n2C)cc1 | nt | nt | nt | -61.3 | nt
CCN(CC)c1ccc(NC(=O)c2ccco2)cc1 | 0.97 | -0.379 | -2.97* | nt | 0
CC(C)n1c(-c2cccnc2)nc2cnccc21 | -9.37* | 1.14 | 0.53 | nt | 0.00436
Cc1ccc(CN(C(=O)Cn2nnc3ccccc32)C(C(=O)NCc2ccco2)c2ccc(C)o2)cc1 (stereo not given) | nt | nt | nt | 18.7 | nt
CN(C)c1nc(Oc2ccc(=O)n(-c3ccccc3)n2)nc(N2CCOCC2)n1 | 0.52 | -0.0982 | 5.59* | nt | -0.319
O=C(CN1C(=O)NC2NC(=O)NC21)NC1CCCCC1 (stereo not given) | 0.07 | 0.472 | 0.403 | nt | 0.575
CC1=Nn2c(nc(-c3ccccc3)c2-c2ccccc2)NC(=O)C1Br (stereo not given) | nt | nt | nt | -21.3 | nt
COc1cccc(OC)c1C(=O)N1CCN(S(=O)(=O)c2ccc(C)cc2)CC1 | 0.28 | 0.283 | -0.487 | nt | 0.134
COc1ccc(CNC(=O)c2nnn(Cc3ccc(OC)cc3)c2N)cc1 | 0.04 | 0.124 | -0.0311 | -370.2 | 0.106
COc1ccc(C2C=C(c3ccc(Br)s3)Nc3ncnn32)cc1OC (stereo not given) | -1.08 | 120* | -0.0754 | nt | -0.00592
CC1(C)CC(=O)C2=C(C1)N(c1ccc(F)cc1)C(=O)CC2c1ccsc1 (stereo not given) | nt | nt | nt | 6.6 | nt
CC1CCCN(c2nc3c(c(=O)[nH]c(=O)n3C)n2CCCc2ccccc2)C1 (stereo not given) | -1.6 | 3.74 | nt | nt | -0.039
O=C(Nc1cnc2ccccc2c1)c1ccco1 | -0.63 | -0.396 | -4.46* | nt | 0.876
CCOC(=O)C1CCCN(C(=O)Cc2ccc(OC)c(OC)c2)C1 (stereo not given) | 0.08 | -0.0105 | nt | -3.2 | 0.166
COc1cccc(-n2nc(C(=O)N3CC(C)CC(C)C3)c3ccccc3c2=O)c1 (stereo not given) | nt | nt | nt | 31.4 | nt
CCN(CC(=O)NC(=O)NC1CCCCC1)Cc1nc2ccccc2c(=O)[nH]1 | nt | nt | nt | 0.7 | nt
Cc1cccc(-n2ncc3c(N4CCCC4)ncnc32)c1 | 0.11 | -0.0462 | -7.31* | -15.1 | -0.0185
CCCCC(=O)Nc1ccc(NC(=O)C2CC2)cn1 | -0.25 | 0.0103 | -0.379 | nt | 0.533
CN(C)/C=C1/Sc2ccccc2C1=O | -4.06* | 0.641 | nt | nt | -0.382
O=C(O)C(Oc1ccc2c3c(c(=O)oc2c1)CCC3)c1ccccc1 (stereo not given) | 0.27 | -0.287 | 0.181 | 28.4 | -0.0525
O=C(Cn1cc2c(n1)CCCC2)NCCCN1CCN(c2ccccc2F)CC1 | 0.57 | -1.11 | -3.1* | -104.2 | -1.44
O=C(NCc1ccccc1)c1cnc2n(c1=O)CCS2 | -0.39 | -0.214 | -3.47* | 50.8 | 0.365
O=C(Nc1ccc(CN2CCOCC2)cc1)c1cc2ccccc2o1 | 0.18 | 0.0873 | -4.85* | nt | 0.518
SMILES | WNV protease inh | M1 ag | D1 mod | mHtt clearance | M1 antag
CSc1nc(C)cc(-n2ccc(=O)[nH]c2=O)n1 | -0.62 | -0.244 | 0.353 | nt | 1.05*
O=S(=O)(c1ccc(Oc2ccc(S(=O)(=O)N3CCOCC3)cc2)cc1)N1CCOCC1 | -0.66 | 0.588 | -1.22 | nt | -0.301
CSCC[C@H](NC(=O)OC(C)(C)C)c1nnc(SCC(=O)Nc2c(C)cccc2C)o1 | 0.95 | 1 | -0.988 | 39.7 | 2.04*
c1ccc(CSc2nnc(-c3ccco3)n2Cc2ccco2)cc1 | -0.36 | -0.462 | -2.19 | nt | -0.515
Cc1ccc(Nc2nc(Oc3ccc(OCc4ccccc4)nn3)nc(N3CCOCC3)n2)cc1 | -0.54 | 0.0282 | 1.18 | -1.0 | 1.04
CCOC(=O)/C(C#N)=C1/SC(CCO)C(=O)N1c1ccccc1 (stereo not given) | -0.79 | -0.687 | nt | 31.0 | 0.434
Cc1noc(C)c1C(=O)Nc1nc(C23CC4CC(CC(C4)C2)C3)cs1 | 0.93 | -0.102 | 0.175 | 14.6 | 0.174
CN(C)c1ccc(/C=N/n2ncc3ccccc32)cc1 | -0.72 | -0.0378 | -3.44* | nt | 0.0131
COc1ccc(-c2nc(N3CCCC3)nc3nn4c(C)cc(C)nc4c23)cc1 | -0.09 | 0.094 | -0.823 | nt | 0.101
COc1cccc(NC(=O)c2oc3ccccc3c2NC(C)=O)c1 | -1.35 | 0.397 | -0.0378 | nt | 0.238
COc1cccc(C(=O)O/N=C/c2ccc(Sc3ccc(C)cc3)nc2)c1 | nt | nt | nt | 40.6 | nt
Cn1c(=O)[nH]c(=O)c2c1nc(N1CCN(c3ccccc3)CC1)n2CCSc1ncccn1 | 1.15 | 4.03 | -4.19* | nt | -1.13
Cc1ccc2c(c1)C(N1CCCC1=O)CC(c1ccco1)N2 (stereo not given) | 0.64 | 2.61* | -4.36* | -15.6 | -0.0196
CCCCCn1c(SCC#N)nc2cc(C(=O)NC3CCCCC3)ccc2c1=O | 0.18 | -0.412 | 0.148 | nt | 0.405
COCCn1c(C)cc(C(=O)CSc2nnc(C)s2)c1C | -0.47 | 0.269 | -7.8* | nt | -0.115
CCCCn1c(CN2CCN(c3ccc(F)cc3)CC2)nc2c1c(=O)n(C)c(=O)n2C | -0.18 | -0.409 | -2.57* | 60.6 | 0.232
Cc1noc(C)c1CSc1nnc2c(C)cc3ccccc3n12 | -0.64 | 1.67* | 0.716 | -8.6 | -0.457
Cc1ccc(S(=O)(=O)NC2=NCN(Cc3ccccc3)CN2)cc1 | -0.41 | -0.434 | nt | 19.7 | 0.0442
COc1ccccc1NC(=O)c1cc2n(n1)C(C(F)(F)F)CC(c1ccc3c(c1)OCO3)N2 (stereo not given) | -0.78 | -0.282 | -0.139 | -6.7 | 0.803*
CSc1nc(NC(C)C)nc(N2CCOCC2)n1 | -0.69 | 0.0161 | 17.6* | -25.3 | 0.114
COc1ccc(NC(=O)COn2nnc3ccc(Cl)cc32)cc1OC | -0.49 | -0.409 | -2.6* | 34.3 | 0.423
Cc1ccc(C)c(C(=O)COC(=O)c2ccc(Br)o2)c1 | 2.1 | -0.0211 | 0.357 | nt | 2.16*
Cc1nn(-c2ccc(Cl)cc2)c2sc(C(=O)N3CCN(C(=O)c4ccco4)CC3)cc12 | -0.38 | 2.76* | 0.652 | nt | 0.207
Fc1ccc2c(Cl)c(-c3nnc(-c4cccs4)o3)sc2c1 | 0.36 | 0.0178 | -6.36* | nt | 0.00683
COc1cccc(Oc2cncnc2-c2ccc(OC)cc2O)c1 | -0.92 | nt | 1.43 | 73.1* | nt
SMILES | WNV protease inh | M1 ag | D1 mod | mHtt clearance | M1 antag
COc1ccccc1N1CCN(CC(O)c2ccc3cc[nH]c3c2)CC1 (stereo not given) | -0.51 | -1.42 | -2.63* | -14.7 | 0.0607
CCCCN(CCCNc1ncnc2nc[nH]c12)c1ccccc1 | 0.02 | -0.543 | -3.51* | nt | -0.571
CCCCn1cc(SCC(=O)O)c2ccccc21 | 0.86 | -0.545 | -0.0205 | 6.7 | 21.4*
COc1ccc(C(=O)Nc2ccc(S(=O)(=O)N3CCCCC3)cc2)cc1OC | 0.56 | -1.01 | 0.287 | -62.8 | 0.0618
Cn1cnnc1SCC(=O)N1c2ccccc2-c2c(ssc2=S)C1(C)C | -1.15 | 0.14 | 0.37 | nt | -1.95*
C=CCOc1ccc2ccccc2c1/C=N/O | nt | nt | nt | 24.9 | nt
